# In a collection of fitness landscapes (doi:10.1016/j.celrep.2020.107928):
# Whole data set: some 81,000 sequences, median “one-hybrid fitness for binding NBS DNA” near -0.1, cut for the highest 2% near 0.36. Only a selection was taken, and the highest values are over-represented in it overall.
# B1: Caulobacter ParB omega fusion; a variant is named by its letters at X, in order, B8GW30 (parent)
# chain: MESVVVGEPGMSEGRRGLGRGLSALLGEVDAAPAQAPGEQLGGSREAPIEILQRNPDQPRRTFREEDLEDLSNSIREKGVLQPILVRPSPDTAGEYQIVAGERAWRAAQRAGLKTVPIMVRELDDLAVLEIGIIENVQRADLNVLEEALSYKVLMEKFERTQENIAQTIGKSXSHVANXMRLLXLPDEVQSYLVSGELTAXHARAIAAAADPVALAKQIIEGGLSVRETEALARKAPNLSAGKSKGGRPPRVKDTDTQALESDLSSVLGLDVSIDHRGSTGTLTITYATLEQLDDLCNRLTRGI
# Variants of: B1
# Experiment: one-hybrid fitness for binding NBS DNA (the Noc-binding site; scaled: cognate 1, non-cognate 0); higher = stronger binding
# Conditions: with NBS DNA site
# Summary of the method: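 Values were rescaled so that cognate is 1 and non-cognate is 0. Each is a fitness, the log change in a variant's read ratio to wild type from Illumina reads of plasmids before and after selection, with three replicate libraries pooled and variants under 10 reads dropped. Selection of the Caulobacter ParB libraries, four specificity codons randomised, used E. coli USO with a HIS3 reporter, site 19 bp from the promoter, on M9-minus-histidine with 0.1 mM IPTG and 5 mM 3-AT for 48 hours at 37°C.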
row,Variant,one-hybrid fitness for binding NBS DNA
1,LHLS,≤ 0.2
2,ILDG,≤ 0.2
3,GDTF,≤ 0.2
4,TMRI,≤ 0.2
5,MQPC,≤ 0.2
6,MRDI,≤ 0.2
7,WQSY,≤ 0.2
8,RYAT,0.461
9,RYCG,≤ 0.2
10,RYCT,0.372
11,RYCC,≤ 0.2
12,RYFT,≤ 0.2
13,RYAH,≤ 0.2
14,TALL,≤ 0.2
15,HITC,≤ 0.2
16,LYGC,≤ 0.2
17,QTWD,≤ 0.2
18,QTWH,≤ 0.2
19,QHWT,0.375
20,QTYT,0.572
21,NTRT,≤ 0.2
22,QTRT,0.891
23,QHWD,≤ 0.2
24,QTWT,0.543

row,Variant,one-hybrid fitness for binding NBS DNA
1,DTRT,≤ 0.2
2,QHWN,≤ 0.2
3,DQMC,≤ 0.2
4,HTHS,≤ 0.2
5,SPAK,≤ 0.2
6,IRFR,≤ 0.2
7,WCIR,≤ 0.2
8,QTSF,≤ 0.2
9,QTST,0.61
10,QSWT,0.348
11,QTND,0.227
12,QCWT,0.461
13,QTDT,0.448
14,QTSC,0.214
15,QTNT,0.71
16,QTNP,≤ 0.2
17,QPWT,≤ 0.2
18,IHPM,≤ 0.2
19,MVSY,≤ 0.2
20,TTTW,≤ 0.2
21,HGWD,≤ 0.2
22,LSVE,≤ 0.2
23,EWQK,≤ 0.2
24,GLRI,≤ 0.2

row,Variant,one-hybrid fitness for binding NBS DNA
1,TRMF,≤ 0.2
2,IGRY,≤ 0.2
3,TCVT,≤ 0.2
4,TPVT,0.375
5,TRSQ,≤ 0.2
6,TPKT,≤ 0.2
7,TSSQ,0.493
8,TPKQ,≤ 0.2
9,TPKR,0.351
10,TSVQ,≤ 0.2
11,TCVR,≤ 0.2
12,TPVR,0.513
13,TTSQ,≤ 0.2
14,TPVQ,0.763
15,VMCN,≤ 0.2
16,SSHR,0.261
17,WIIS,≤ 0.2
18,QDAC,≤ 0.2
19,YRCS,≤ 0.2
20,QPDL,≤ 0.2
21,QYVG,≤ 0.2
22,RKCC,≤ 0.2
23,HGRR,≤ 0.2
24,EGQR,≤ 0.2

row,Variant,one-hybrid fitness for binding NBS DNA
1,QHIA,≤ 0.2
2,QIKA,0.351
3,QCKA,0.608
4,QHKA,0.597
5,QALA,≤ 0.2
6,QPKA,≤ 0.2
7,QHVA,≤ 0.2
8,QMVA,≤ 0.2
9,QMIA,≤ 0.2
10,QMKA,0.596
11,QAKA,0.521
12,QAVA,≤ 0.2
13,NDTL,≤ 0.2
14,YAKI,≤ 0.2
15,LRRN,≤ 0.2
16,TCKG,≤ 0.2
17,WGAS,≤ 0.2
18,PPRC,≤ 0.2
19,QKVA,≤ 0.2
20,QLVA,≤ 0.2
21,QSVA,≤ 0.2
22,QLKA,0.466
23,QKPA,≤ 0.2
24,QLLA,≤ 0.2

row,Variant,one-hybrid fitness for binding NBS DNA
1,QWKA,≤ 0.2
2,QSKA,0.558
3,QKKA,0.577
4,AVKE,≤ 0.2
5,NQRA,≤ 0.2
6,FGAF,≤ 0.2
7,QMVP,≤ 0.2
8,QMKL,0.262
9,QMKG,0.336
10,QMVD,≤ 0.2
11,QMVR,0.424
12,QMKR,1.03
13,TAHS,≤ 0.2
14,IMVC,≤ 0.2
15,HTKM,≤ 0.2
16,KTGG,≤ 0.2
17,ETHC,≤ 0.2
18,RRGQ,0.239
19,RRQK,0.261
20,RRLQ,0.209
21,RRQF,0.221
22,RRLG,0.245
23,RPDR,≤ 0.2
24,RRGF,≤ 0.2

row,Variant,one-hybrid fitness for binding NBS DNA
1,RRDR,0.666
2,RRQR,0.765
3,RRLR,0.702
4,RRGR,0.744
5,SFAS,≤ 0.2
6,HDCG,≤ 0.2
7,DQVR,≤ 0.2
8,KNLL,≤ 0.2
9,DPPY,≤ 0.2
10,PPNW,≤ 0.2
11,ARKC,≤ 0.2
12,HVNI,≤ 0.2
13,HCSE,≤ 0.2
14,RGRR,0.336
15,RERR,≤ 0.2
16,RRSR,0.756
17,RRER,0.629
18,RRNE,≤ 0.2
19,RRNG,0.343
20,RRSF,≤ 0.2
21,RRNR,0.813
22,RRRR,0.904
23,RPER,≤ 0.2
24,RCER,0.245

row,Variant,one-hybrid fitness for binding NBS DNA
1,RRSM,0.311
2,PAQI,≤ 0.2
3,TDSA,≤ 0.2
4,YSRC,≤ 0.2
5,RRCF,≤ 0.2
6,RRCR,0.75
7,RRWK,0.249
8,RRWR,0.732
9,RRHQ,0.293
10,RRCC,0.325
11,RRWG,0.216
12,RRHR,0.771
13,RRHF,0.207
14,RRYR,0.728
15,ETHW,≤ 0.2
16,GAPL,≤ 0.2
17,TTDQ,≤ 0.2
18,QPFL,≤ 0.2
19,QGKK,≤ 0.2
20,MPVQ,≤ 0.2
21,KLMT,≤ 0.2
22,PRPV,≤ 0.2
23,TLPW,≤ 0.2
24,PPHD,≤ 0.2

row,Variant,one-hybrid fitness for binding NBS DNA
1,RYTW,≤ 0.2
2,QMRL,0.287
3,QCKL,0.307
4,DPRL,≤ 0.2
5,QTVL,≤ 0.2
6,QTYL,≤ 0.2
7,QTKL,0.395
8,DCRL,0.405
9,QTRL,0.406
10,QPRL,≤ 0.2
11,QCRL,0.401
12,QTDL,≤ 0.2
13,DIRL,≤ 0.2
14,DKKC,≤ 0.2
15,LTSP,≤ 0.2
16,DSLM,≤ 0.2
17,GRHR,≤ 0.2
18,VANW,≤ 0.2
19,RFPW,≤ 0.2
20,RCCM,≤ 0.2
21,PGLH,≤ 0.2
22,CHHR,≤ 0.2
23,QRKL,0.367
24,QRYL,≤ 0.2

row,Variant,one-hybrid fitness for binding NBS DNA
1,QRVL,≤ 0.2
2,FRYF,≤ 0.2
3,INML,≤ 0.2
4,RHRN,≤ 0.2
5,RHIS,≤ 0.2
6,RHRD,≤ 0.2
7,RHDS,≤ 0.2
8,RHHD,≤ 0.2
9,RHNS,0.505
10,RHRS,0.585
11,RHNH,≤ 0.2
12,RHWS,≤ 0.2
13,RHHS,0.443
14,RHHN,≤ 0.2
15,RHYS,0.376
16,MVLT,≤ 0.2
17,QIMY,≤ 0.2
18,AMWR,≤ 0.2
19,RYEA,≤ 0.2
20,SMFC,≤ 0.2
21,RFVV,≤ 0.2
22,KGDK,≤ 0.2
23,QCFY,0.213
24,QCAY,0.21

row,Variant,one-hybrid fitness for binding NBS DNA
1,QSFY,≤ 0.2
2,QSAY,≤ 0.2
3,QRAY,0.516
4,QRFY,0.392
5,PAFP,≤ 0.2
6,VCPS,≤ 0.2
7,MCMN,≤ 0.2
8,DHRV,≤ 0.2
9,QRTG,0.356
10,QCTM,≤ 0.2
11,QRTV,0.412
12,QCTQ,≤ 0.2
13,QRTF,0.294
14,QSTM,≤ 0.2
15,QPTV,≤ 0.2
16,QRTM,0.414
17,QCTV,≤ 0.2
18,QRTS,0.685
19,QRTQ,0.437
20,QSTQ,≤ 0.2
21,ATLR,≤ 0.2
22,IYRI,≤ 0.2
23,AKFY,≤ 0.2
24,IYLA,≤ 0.2

row,Variant,one-hybrid fitness for binding NBS DNA
1,KPSG,≤ 0.2
2,GTKT,≤ 0.2
3,SIIE,≤ 0.2
4,QRTP,0.263
5,QRTK,0.414
6,QCTH,0.295
7,QRTH,0.57
8,QRTN,0.429
9,QPTC,≤ 0.2
10,QCTK,≤ 0.2
11,QPTH,≤ 0.2
12,QRTD,0.259
13,QCTC,≤ 0.2
14,QPTK,≤ 0.2
15,QRTC,0.395
16,LCDV,≤ 0.2
17,ANGR,≤ 0.2
18,WTTR,≤ 0.2
19,MSHC,0.26
20,SNER,≤ 0.2
21,FAVS,≤ 0.2
22,FHLT,≤ 0.2
23,QRTY,0.519
24,QCTY,0.225

row,Variant,one-hybrid fitness for binding NBS DNA
1,EFTS,≤ 0.2
2,EFTH,≤ 0.2
3,EFTN,0.392
4,QPTY,≤ 0.2
5,PRAG,≤ 0.2
6,GACS,≤ 0.2
7,RKMP,≤ 0.2
8,RTMR,0.503
9,RPMR,≤ 0.2
10,RHMP,≤ 0.2
11,RKMR,0.577
12,RHMN,≤ 0.2
13,RLMR,0.341
14,RCMR,0.461
15,RKMH,0.214
16,RHMR,0.368
17,RTMP,≤ 0.2
18,RTMN,≤ 0.2
19,SFRE,≤ 0.2
20,NGWG,≤ 0.2
21,SIAC,≤ 0.2
22,KQGK,≤ 0.2
23,IDPS,≤ 0.2
24,ICRN,≤ 0.2

row,Variant,one-hybrid fitness for binding NBS DNA
1,NDES,≤ 0.2
2,PLNE,≤ 0.2
3,RGAY,≤ 0.2
4,IIPP,≤ 0.2
5,THSS,≤ 0.2
6,NHMG,≤ 0.2
7,RRMF,≤ 0.2
8,RIMR,0.319
9,RRMR,0.723
10,RSMR,0.369
11,RQMR,0.385
12,RQMP,≤ 0.2
13,RQMD,≤ 0.2
14,RAMR,0.341
15,RRMQ,0.253
16,VAIA,≤ 0.2
17,LTDL,≤ 0.2
18,HGGT,≤ 0.2
